From PubChem BioAssay
Shown are actives, neighbours in structure and some others; about 31% of the full set was active somewhere.
CYP2C19 activ = cytochrome P450 2C19 (human) activation; activation factor at 5 µM; 96,000 tested, under 10 active; recombinant CYP2C19, luciferin-H EGE luminescence; active compounds read high; 0 = fully inhibited enzyme, 1 = untreated enzyme; P33261;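 active = activation factor of at least 2 at 5 µM in the primary screen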;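 also: 0 = wells with 2.5 mM tranylcypromine and 1 = vehicle-only wells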
CYP2C19 inh = human CYP2C19 inhibition. CYP2C19 Supersomes, luciferin-H EGE luminescence, 30 min. inhibition, % at 5 µM. actives 21% (n = 96,000). AID 778;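 active = CYP2C19 inhibition above a set limit at 5 µM in the primary screen, cut at about 50% in these data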;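 also: plate controls were negative control wells for no effect and 2.5 mM tranylcypromine positive control for full effect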
CYP2C9 act = increases human cytochrome P450 2C9 activity; P11712; actives 1.4% (n = 96,000); activation factor at 5 µM; recombinant CYP2C9, luciferin-H conversion, luminescence; active compounds read high; factor 1 = untreated enzyme, 0 = blocked;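 active = activation factor of 2 or more for CYP2C9 at a 5 µM dose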;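 also: 0 = sulfaphenazole-blocked wells and 1 = vehicle-only wells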
Target sequence (P11712 whole entry, looked up): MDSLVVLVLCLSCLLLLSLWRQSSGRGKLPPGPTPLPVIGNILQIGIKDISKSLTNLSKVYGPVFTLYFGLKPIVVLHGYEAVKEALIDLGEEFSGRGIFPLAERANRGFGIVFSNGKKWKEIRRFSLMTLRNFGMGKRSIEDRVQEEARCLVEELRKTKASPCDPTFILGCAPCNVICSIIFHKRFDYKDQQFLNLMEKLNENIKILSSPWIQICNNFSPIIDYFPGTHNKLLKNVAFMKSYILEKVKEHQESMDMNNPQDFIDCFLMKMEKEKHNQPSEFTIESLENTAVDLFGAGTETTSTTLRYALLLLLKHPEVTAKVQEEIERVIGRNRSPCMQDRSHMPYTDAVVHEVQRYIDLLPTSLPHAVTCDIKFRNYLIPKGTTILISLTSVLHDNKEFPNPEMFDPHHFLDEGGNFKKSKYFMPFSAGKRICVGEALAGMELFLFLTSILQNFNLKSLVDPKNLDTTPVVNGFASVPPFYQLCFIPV
CYP2C9 inhib = inhibitors of human CYP2C9 | inhibition, % at 5 µM | actives 20% (n = 96,000) | AID 777 | CYP2C9 Supersomes, luciferin-H conversion, luminescence;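 active = blocking of liver enzyme CYP2C9 beyond about 50% at 5 µM, limit read from the data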
The depositor's hits bear a star.

Results for COc1cc(NS(=O)(=O)c2ccc3c(c2)n(C)c(=O)n3C)cc(OC)c1 ?
CYP2C19 activ: 0.4; CYP2C19 inh: 59.3*; CYP2C9 act: 0.2; CYP2C9 inhib: 84.4*

Results for c1ccc(-n2nnnc2Oc2cccc3cccnc23)cc1 ?
CYP2C19 activ: 0.1; CYP2C19 inh: 89.9*; CYP2C9 act: 2.7*; CYP2C9 inhib: -165.9

Results for CCC(C(=O)NC1CCCC1)N(C(=O)Cn1nnc(-c2cccs2)n1)c1cnc2ccccc2c1 (stereo not drawn) ?
CYP2C19 activ: 1; CYP2C19 inh: -0.4; CYP2C9 act: 1; CYP2C9 inhib: -3.3

How did O=C1C(C=NCc2cccnc2)=C(O)c2ccccc21 do in these assays?
CYP2C19 activ: 1; CYP2C19 inh: 4.5; CYP2C9 act: 0.9; CYP2C9 inhib: 5.2

How did CCCN(CC(=O)c1cc(C)n(C)c1C)S(=O)(=O)c1cccc(C(F)(F)F)c1 do in these assays?
CYP2C19 activ: 0.2; CYP2C19 inh: 75.8*; CYP2C9 act: 0.8; CYP2C9 inhib: 24.2

How did O=C(Nc1nnc(C2CC2)s1)c1cccc(S(=O)(=O)N2CC(c3ccccc3)CC2=O)c1 (stereo not drawn) do in these assays?
CYP2C19 activ: 1; CYP2C19 inh: 1.2; CYP2C9 act: 0.8; CYP2C9 inhib: 23.7

What do the screens show for `CCCCNC(=O)CC1N=C2c3ccccc3N=C(SCC(=O)Nc3cccc(OC)c3)N2C1=O` (stereo not drawn)?
CYP2C19 activ: 0.9; CYP2C19 inh: 8.1; CYP2C9 act: 0.7; CYP2C9 inhib: 31.8

What do the screens show for `Cc1nnsc1C(=O)NC1CCCCC1`?
CYP2C19 activ: 1; CYP2C19 inh: -3.5; CYP2C9 act: 1; CYP2C9 inhib: 0.1

How did COc1cccc2cc(-c3csc(CCn4nc(C)cc4C)n3)c(=O)oc12 do in these assays?
CYP2C19 activ: 0.2; CYP2C19 inh: 81.7*; CYP2C9 act: 0.3; CYP2C9 inhib: 65.6*

How did COc1ccccc1NC(=O)N1CCN(c2cccc(C(F)(F)F)c2)CC1 do in these assays?
CYP2C19 activ: 0.2; CYP2C19 inh: 84.7*; CYP2C9 act: 2.1*; CYP2C9 inhib: -112.6

What do the screens show for `CCCc1cc(=O)[nH]c(SCc2cc(Cl)ccc2OC(F)F)n1`?
CYP2C19 activ: 0.7; CYP2C19 inh: 28.5; CYP2C9 act: 0.4; CYP2C9 inhib: 60.0*

What do the screens show for `CC(=O)Nc1ccc2oc(-c3ccccc3Br)nc2c1`?
CYP2C19 activ: 0.7; CYP2C19 inh: 27.2; CYP2C9 act: 0.3; CYP2C9 inhib: 72.6*

How did Cc1ccnc(NS(=O)(=O)c2cccc3nsnc23)c1 do in these assays?
CYP2C19 activ: 0.9; CYP2C19 inh: 7.4; CYP2C9 act: 0.9; CYP2C9 inhib: 11.3

How did O=C(NCc1cccs1)C(NS(=O)(=O)c1cccc2nsnc12)c1ccccc1 (stereo not drawn) do in these assays?
CYP2C19 activ: 0.7; CYP2C19 inh: 30.1; CYP2C9 act: 0.4; CYP2C9 inhib: 55.1*

What do the screens show for `COc1ccnc(Oc2ccc(F)cc2)c1C(=O)N/C=N/OCc1ccc(Cl)cc1Cl`?
CYP2C19 activ: 0.9; CYP2C19 inh: 8.8; CYP2C9 act: 0.8; CYP2C9 inhib: 24.8

How did CCOC(=O)c1oc2ccc(S(=O)(=O)N3CCOCC3)cc2c1C do in these assays?
CYP2C19 activ: 0.7; CYP2C19 inh: 26.2; CYP2C9 act: 0.8; CYP2C9 inhib: 21.8

How did Cc1[nH]n(-c2ccccc2)c(=O)c1/C=N/O do in these assays?
CYP2C19 activ: 0.9; CYP2C19 inh: 7.7; CYP2C9 act: 0.7; CYP2C9 inhib: 31.5

How did COc1cccc(S(=O)(=O)Nc2cccnc2)c1 do in these assays?
CYP2C19 activ: 0.8; CYP2C19 inh: 24.2; CYP2C9 act: 1.1; CYP2C9 inhib: -10.3

How did CCOc1c2c(nc3ccc(Cl)cc13)CCC2 do in these assays?
CYP2C19 activ: 1; CYP2C19 inh: 2.0; CYP2C9 act: 0.9; CYP2C9 inhib: 11.4

What do the screens show for `COCCNC(=O)CSc1nc2ccccc2c(=O)n1CCCC(=O)NCc1ccccc1`?
CYP2C19 activ: 0.6; CYP2C19 inh: 36.9; CYP2C9 act: 0.3; CYP2C9 inhib: 69.8*

Results for CCCC(=O)NCCCc1nc2ccccc2[nH]1 ?
CYP2C19 activ: 1.1; CYP2C19 inh: -6.2; CYP2C9 act: 1.1; CYP2C9 inhib: -7.8

Results for CCC(=O)Nc1cccc(-n2nnnc2SCC(=O)NCc2ccco2)c1 ?
CYP2C19 activ: 0.4; CYP2C19 inh: 57.8*; CYP2C9 act: 2.3*; CYP2C9 inhib: -131.9

How did c1csc(CN2CCOCC2)c1 do in these assays?
CYP2C19 activ: 0.1; CYP2C19 inh: 93.7*; CYP2C9 act: 0; CYP2C9 inhib: 100.3*

How did CC(NC(=O)CCOc1ccccc1)c1ccccc1 (stereo not drawn) do in these assays?
CYP2C19 activ: 0.1; CYP2C19 inh: 94.9*; CYP2C9 act: 0.7; CYP2C9 inhib: 27.5

What do the screens show for `Cc1csc(SCC(=O)Nc2ccc(Cl)cn2)n1`?
CYP2C19 activ: 0.1; CYP2C19 inh: 85.6*; CYP2C9 act: 0.4; CYP2C9 inhib: 59.2*

How did C#CCNc1cc(C)nc2ncnn12 do in these assays?
CYP2C19 activ: 1.1; CYP2C19 inh: -6.6; CYP2C9 act: 1; CYP2C9 inhib: -0.2

Results for Nc1c(-c2ccccc2)cnn1-c1cccc(C(F)(F)F)c1 ?
CYP2C19 activ: 0.7; CYP2C19 inh: 28.8; CYP2C9 act: 1.4; CYP2C9 inhib: -36.2

Results for CCOC(=O)N1CCN(C(=O)c2cn(-c3ccc(C)c(C)c3)c(=O)c3ccccc23)CC1 ?
CYP2C19 activ: 0.8; CYP2C19 inh: 23.5; CYP2C9 act: 0.4; CYP2C9 inhib: 63.9*

What do the screens show for `COc1ccc(C(=O)Nc2ccc(S(=O)(=O)N3CCCCC3)cc2)cc1`?
CYP2C19 activ: 1; CYP2C19 inh: -2.0; CYP2C9 act: 0.9; CYP2C9 inhib: 5.2

What do the screens show for `COc1ccc(OC)c(NC=C2C(=O)OC3(CCCCC3)OC2=O)c1`?
CYP2C19 activ: 0.7; CYP2C19 inh: 27.5; CYP2C9 act: 1.4; CYP2C9 inhib: -37.0

Results for Cc1cccc(NC(=O)COc2nsnc2N2CCOCC2)c1 ?
CYP2C19 activ: 0.4; CYP2C19 inh: 55.7*; CYP2C9 act: 0.8; CYP2C9 inhib: 17.1

How did COC(=O)c1ccccc1NC(=O)Cn1cnc2c(cnn2-c2ccccc2)c1=O do in these assays?
CYP2C19 activ: 1.1; CYP2C19 inh: -8.6; CYP2C9 act: 0.9; CYP2C9 inhib: 9.9

How did CCN(CC)S(=O)(=O)c1cccc(-c2nnc(SCC(=O)NC3CCCCCCC3)n2N)c1 do in these assays?
CYP2C19 activ: 0.5; CYP2C19 inh: 52.2*; CYP2C9 act: 0.2; CYP2C9 inhib: 78.6*

How did CCOC(=O)C1CCCN(CC(=O)/C=C2/N(C)c3ccccc3C2(C)C)C1 (stereo not drawn) do in these assays?
CYP2C19 activ: 0.4; CYP2C19 inh: 63.2*; CYP2C9 act: 0.8; CYP2C9 inhib: 16.8

What do the screens show for `CN(C(=O)Nc1ccc(S(=O)(=O)N(C)C)cc1)C1CCCCC1`?
CYP2C19 activ: 1.1; CYP2C19 inh: -7.5; CYP2C9 act: 1.1; CYP2C9 inhib: -14.3

Results for Cc1nc2ncnn2c(Nc2ccc3c(c2)OCO3)c1Cc1ccccc1 ?
CYP2C19 activ: 0.3; CYP2C19 inh: 72.1*; CYP2C9 act: 0.7; CYP2C9 inhib: 29.3
